PubChem BioAssay (Tox21)
Records with an inconclusive call do not appear. Active and inactive are the calls of the source. The call rests on the fitted dose curve; in most records, active means well fitted cell-killing curve with a large enough effect in the repeat runs; inconclusive means weak or mixed curves, or effect the other way; inactive means no such curve, though single readings can be large or run the other way.

assay: qHTS assay to identify small molecule antagonists of the glucocorticoid receptor (GR) signaling pathway - cell viability counter screen (AID 720693); conditions: GR-bla HeLa viability, CellTiter-Glo luminescence, 18 h, with 5 nM dexamethasone present; series mostly up to 58.5 µM; viability change, negative = cytotoxic: at the top concentration; further: nearly all actives have a fitted effect of over 55% in size
Text: National Center for Advancing Translational Sciences [NCATS]
NIH Chemical Genomics Center [NCGC]
U.S. Environmental Protection Agency [EPA]
National Institutes of Environmental Health Sciences [NIEHS]
National Toxicology Program [NTP]
U.S. Food and Drug Administration [FDA]
The Glucocorticoid receptor (GR) is one of the members of the nuclear receptor family of ligand-dependent transcription factors. GR plays a critical role in carbohydrate, protein and lipid metabolisms and programmed cell death. CellSensor GR-bla HeLa cell line (Invitrogen) contains a beta-lactamase reporter gene under the control of the glucocorticoid response element stably integrated into HeLa cells, a cervical cancer cell line that expresses glucocorticoid receptor. The activation of the reporter gene under culture conditions can be detected by fluorescence intensity. This cell line has been used to screen the Tox21 10K compound library and to identify the compounds that inhibit the GR signaling. The cytotoxicity of the Tox21 compound library against the GR-bla HeLa cell line was tested in parallel by measuring the cell viability using CellTiter-Glo assay in the same wells.
Tox21 Assay Protocol Summary:
The GR-bla HeLa cells were dispensed at 1500 cells/5 ul/well in 1536-well black wall/clear bottom plates using a Multidrop Combi (ThermoFisher Scientific, Waltham, MA) dispenser. After the assay plates were incubated at a 37 C/5% CO2 incubator for 4 hours, 23 nL of compounds dissolved in DMSO, positive controls or DMSO only was transferred to the assay plate by a pintool station (Kalypsys, San Diego, CA), followed by addition of 1 uL of dexamethasone (5 nM, final concentration in the well). The plates were incubated at 37 C for 18 hours. After 1 uL of LiveBLAzerTM B/G FRET substrate was added using a Flying Reagent Dispenser (Aurora Discovery, San Diego, CA), the plates were incubated at room temperature (RT) for 2 hours, and fluorescence intensity was measured by an Envision plate reader (PerkinElmer, Shelton, CT). After measurement of bla assay, 3 ul CellTiter-Glo (Promega, Madison, WI) was added to measure the cytotoxicity and the plates were then incubated at RT for 30 min. The luminescence was measured using a ViewLux (Perkin Elmer) plate reader.
On the % scale 0 is the no-effect control and ±100 the full control effect.

Row | Compound | viability change, negative = cytotoxic | Potency
1 | CC(C)(C)C(=O)OCOP(=O)(COCCn1cnc2c(N)ncnc21)OCOC(=O)C(C)(C)C | -1.91% (inactive) | –
2 | COc1ccc2[nH]c(S(=O)Cc3ncc(C)c(OC)c3C)nc2n1 (stereo not given) | -17.4% (inactive) | –
3 | CCCCOC(O)CC (stereo not given) | -3.34% (inactive) | –
4 | CCCCCCOC(=O)CCC | -1.14% (inactive) | –
5 | O=S(=O)(O)c1ccc(O)c2ncccc12 | 2.44% (inactive) | –
6 | CCC(=O)OC(C)(C)C1CC=C(C)CC1 (stereo not given) | -10.9% (inactive) | –
7 | CC(CN)CCCN (stereo not given) | -3.69% (inactive) | –
8 | Cc1cccc(Oc2ccccc2)c1 | -1.74% (inactive) | –
9 | CC(=O)NCCCS(=O)(=O)O | – | inactive
10 | c1ccc(OCc2ccc(CCCN3CCOCC3)cc2)cc1 | 20.8% (inactive) | –
11 | Nc1nc(N)c(-c2ccccc2)s1 | -8.03% (inactive) | –
12 | O=C(Nc1ccccc1)OCC(CN1CCCCC1)OC(=O)Nc1ccccc1 (stereo not given) | 10.5% [at 27 µM] (inactive) | –
13 | N[C@H]1C(O)O[C@H](CO)[C@H](O)[C@@H]1O (stereo not given in full) | -5.46% (inactive) | –
14 | c1ccc(CNCc2ccccc2)cc1 | 2.31% (inactive) | –
15 | COC(Cc1ccccc1)OC | 0.846% (inactive) | –
16 | CCCCCCCCC(CO)CCCCCC (stereo not given) | 10.5% (inactive) | –
17 | Cn1sccc1=O | 3.53% (inactive) | –
18 | NC[C@H]1O[C@H](O[C@H]2[C@H](O)[C@@H](O[C@H]3O[C@H](CO)[C@@H](O)[C@H](N)[C@H]3O)[C@H](N)C[C@@H]2N)[C@H](O)[C@@H](O)[C@@H]1O | – | inactive
19 | CCCCOc1cc(C(=O)OCCN(CC)CC)ccc1N | -9.6% [at 27 µM] (inactive) | –
20 | CC(C)(C)c1ccc(S)cc1 | -3.56% (inactive) | –

Row | Compound | viability change, negative = cytotoxic | Potency
21 | C[C@H](CCC(=O)O)[C@H]1CC[C@H]2[C@@H]3[C@H](O)C[C@@H]4C[C@H](O)CC[C@]4(C)[C@H]3CC[C@]12C | – | inactive
22 | CC[C@H](C)[C@H](N)C(=O)O | -4.42% (inactive) | –
23 | CC(C)(C)c1cc(CO)cc(C(C)(C)C)c1O | -3.28% [at 78.9 µM] (inactive) | –
24 | COc1ccc(OC)c(OC)c1 | -0.471% (inactive) | –
25 | CCCCCCCCCCCCCCC1CO1 (stereo not given) | -6.27% (inactive) | –
26 | CC(C)c1ccccc1C(C)C | 8.96% (inactive) | –
27 | CCCCCCCCCCCCC(=O)O | 8.23% [at 78.9 µM] (inactive) | –
28 | CCOc1cc(OCC)c(C(=O)CCC(=O)O)cc1OCC | 1.19% (inactive) | –
29 | O=C(O)COC(=O)Cc1ccccc1Nc1c(Cl)cccc1Cl | 3.47% [at 27 µM] (inactive) | –
30 | CN1CCN(C2=Nc3ccccc3Sc3ccc(Cl)cc32)CC1 | 4.52% (inactive) | –
31 | CC(C(=O)O)c1ccc(C(=O)c2ccccc2)s1 (stereo not given) | 3.1% [at 27 µM] (inactive) | –
32 | CCCCOCCOCCOCCOCCO | -3.69% (inactive) | –
33 | Cc1ncsc1CCO | 3% (inactive) | –
34 | O=C(NN1CCCC1)NS(=O)(=O)c1ccc(Cl)cc1 | -5.77% (inactive) | –
35 | CCCc1ccccc1 | -8.42% (inactive) | –
36 | Cc1cc(C)c(S(=O)(=O)O)cc1N=Nc1cc(S(=O)(=O)O)c2ccccc2c1O | 3.54% (inactive) | –
37 | FC(F)(F)C(F)(F)C(F)(F)C(F)(F)C(F)(F)C(F)(F)CCI | -5.84% (inactive) | –
38 | CCN(CC)CCc1nc(-c2ccccc2)no1 | -7.16% [at 27 µM] (inactive) | –
39 | O=c1[nH]cnc2ccccc12 | -5.77% [at 78.9 µM] (inactive) | –
40 | Oc1ccc(Cc2ccccc2)cc1 | -14.4% (inactive) | –
